Data published in PubChem BioAssay.
Unmarked numbers belong to inactive results.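 The calls were made as follows, unless noted: active = aptamer binding inhibition above 30%, about 3 SD of noise from non-fluorescent compounds; inactive = inhibition at or below 30%.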

Tested on: not listed separately
Assay: superoxide lowering in aged yeast cells, pilot screen, validation compound set (AID 2706;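 active = superoxide response below 65% of plate, a cut near 3 SD across the whole screen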;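 also: yeast exposed to compound for one week at 30 degrees C before staining; 100% = mean of all compound wells on the same plate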)
Conditions: S. cerevisiae aging, superoxide DHE fluorescence; at 10 µM; hits give low values

Row | SMILES | superoxide response (% of plate) [%]
1 | CC(CCc1ccccc1)NC(C)C(O)c1ccc(O)cc1 (stereo not given) | 111
2 | NCCc1ccc(O)cc1 | 94.8
3 | CC/C(=C\C=C\[C@@H]1C=C[C@@H]2CCC[C@H]2[C@@H]1C(=O)c1ccc[nH]1)[C@@H]1O[C@@H]([C@@H](C)C(=O)O)CC[C@@H]1C | 94
4 | Cc1c2ccncc2c(C)c2c1[nH]c1ccccc12 | 84.9
5 | CCC(COC(=O)c1cc(OC)c(OC)c(OC)c1)(c1ccccc1)N(C)C (stereo not given) | 93.6
6 | Clc1ccc(COC(Cn2ccnc2)c2ccc(Cl)cc2Cl)c(Cl)c1 (stereo not given) | 76.7
7 | COc1cc(/C=C2\C(=O)NC(=O)N(c3ccccc3)C2=O)c([N+](=O)[O-])cc1OC | 102
8 | Nc1ccc([As](=O)(O)O)cc1 | 108
9 | CC(=O)Nc1cc([As](=O)(O)O)ccc1O | 92.8
10 | C[C@]12CCC(=O)C(O)=C1CC[C@@H]1[C@@H]2CC[C@]2(C)C(=O)CC[C@@H]12 | 97.5
11 | C[C@]12CCC(=O)C=C1CC[C@@H]1[C@@H]2C(=O)C[C@]2(C)C(=O)CC[C@@H]12 | 76.3
12 | CN1[C@@H]2CC[C@H]1CC(OC(=O)C1C=Nc3ccccc31)C2 (stereo not given in full) | 111
13 | CCCC(=O)OCC[N+](C)(C)C | 92.5
14 | CC12CCC3C(CC=C4CC5(CCC43C)OCCO5)C1CCC2=O (stereo not given) | 95.3
15 | Cc1nc2ccccc2c(=O)n1-c1ccc(C(=O)O)cc1 | 96.8
16 | c1ccc2c(c1)OCC(C1=NCCN1)O2 (stereo not given) | 90.8
17 | C[C@]12CC[C@@H]3c4ccc(O)c(O)c4CC[C@H]3[C@@H]1CC[C@@H]2O | 101
18 | NCC(O)c1ccc(O)cc1 (stereo not given) | 94.8
19 | COc1ccc2c3c([nH]c2c1)C(C)=NCC3 | 102
20 | CCCC(C)(COC(N)=O)COC(=O)NC(C)C (stereo not given) | 94.5
21 | c1cnc2c(c1)ccc1ncccc12 | 83.3
22 | CC12CN3CC(c4ccccc4)(CN(C1)C31CCCCC1)C2=O | 90.5
23 | C[C@H]1CCCC(=O)CCCCCc2cc(O)cc(O)c2C(=O)O1 | 101

Target: Beta-adrenergic receptor kinase 1 (Homo sapiens) (UniProt P25098)
Sequence (P25098 whole entry, looked up): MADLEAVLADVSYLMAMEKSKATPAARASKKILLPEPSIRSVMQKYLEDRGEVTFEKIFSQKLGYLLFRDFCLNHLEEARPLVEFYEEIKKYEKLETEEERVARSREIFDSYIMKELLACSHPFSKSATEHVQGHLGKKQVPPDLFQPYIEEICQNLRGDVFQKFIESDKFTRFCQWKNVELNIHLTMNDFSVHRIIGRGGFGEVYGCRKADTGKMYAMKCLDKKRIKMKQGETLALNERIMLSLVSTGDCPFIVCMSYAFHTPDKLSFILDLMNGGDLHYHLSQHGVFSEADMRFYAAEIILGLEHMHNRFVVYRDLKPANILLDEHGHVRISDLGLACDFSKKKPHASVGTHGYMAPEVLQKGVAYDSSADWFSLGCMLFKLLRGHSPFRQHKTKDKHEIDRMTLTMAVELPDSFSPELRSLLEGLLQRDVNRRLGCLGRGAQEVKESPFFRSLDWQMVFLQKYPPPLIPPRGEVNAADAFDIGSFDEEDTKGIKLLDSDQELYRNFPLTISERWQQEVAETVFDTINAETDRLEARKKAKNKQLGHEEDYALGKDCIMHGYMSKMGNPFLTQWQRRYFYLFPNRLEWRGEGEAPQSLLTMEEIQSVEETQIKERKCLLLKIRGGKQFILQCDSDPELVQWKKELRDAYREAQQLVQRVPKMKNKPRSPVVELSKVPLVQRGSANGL
Assay: GRK2 binders displacing RNA aptamer, biochemical, validation, human GRK2, bead flow cytometry (AID 488806)
Conditions: bead-bound GRK2, FAM-aptamer displacement, at 10 µM, hits give high values

Row | SMILES | aptamer binding inhibition [%]
24 | CC(CCc1ccccc1)NC(C)C(O)c1ccc(O)cc1 (stereo not given) | 1
25 | NCCc1ccc(O)cc1 | 2
26 | CC/C(=C\C=C\[C@@H]1C=C[C@@H]2CCC[C@H]2[C@@H]1C(=O)c1ccc[nH]1)[C@@H]1O[C@@H]([C@@H](C)C(=O)O)CC[C@@H]1C | 2
27 | Cc1c2ccncc2c(C)c2c1[nH]c1ccccc12 | -5
28 | CCC(COC(=O)c1cc(OC)c(OC)c(OC)c1)(c1ccccc1)N(C)C (stereo not given) | 1
29 | Clc1ccc(COC(Cn2ccnc2)c2ccc(Cl)cc2Cl)c(Cl)c1 (stereo not given) | 4
30 | COc1cc(/C=C2\C(=O)NC(=O)N(c3ccccc3)C2=O)c([N+](=O)[O-])cc1OC | 3
31 | Nc1ccc([As](=O)(O)O)cc1 | 2
32 | O=C1CSC2N1CCNC21CCCCC1 (stereo not given) | 0
33 | CC(=O)Nc1cc([As](=O)(O)O)ccc1O | 0
34 | C[C@]12CCC(=O)C(O)=C1CC[C@@H]1[C@@H]2CC[C@]2(C)C(=O)CC[C@@H]12 | 1
35 | C[C@]12CCC(=O)C=C1CC[C@@H]1[C@@H]2C(=O)C[C@]2(C)C(=O)CC[C@@H]12 | 3
36 | CN1[C@@H]2CC[C@H]1CC(OC(=O)C1C=Nc3ccccc31)C2 (stereo not given in full) | 0
37 | CCCC(=O)OCC[N+](C)(C)C | 4
38 | CC12CCC3C(CC=C4CC5(CCC43C)OCCO5)C1CCC2=O (stereo not given) | 3
39 | Cc1nc2ccccc2c(=O)n1-c1ccc(C(=O)O)cc1 | 3
40 | c1ccc2c(c1)OCC(C1=NCCN1)O2 (stereo not given) | 1
41 | C[C@]12CC[C@@H]3c4ccc(O)c(O)c4CC[C@H]3[C@@H]1CC[C@@H]2O | -1
42 | NCC(O)c1ccc(O)cc1 (stereo not given) | 2
43 | COc1ccc2c3c([nH]c2c1)C(C)=NCC3 | -10
44 | CCCC(C)(COC(N)=O)COC(=O)NC(C)C (stereo not given) | 6
45 | c1cnc2c(c1)ccc1ncccc12 | 8
46 | CC12CN3CC(c4ccccc4)(CN(C1)C31CCCCC1)C2=O | 4
47 | C[C@H]1CCCC(=O)CCCCCc2cc(O)cc(O)c2C(=O)O1 | -1

Target: Beta-2 adrenergic receptor (Homo sapiens) (UniProt P07550)
Sequence (P07550 whole entry, looked up): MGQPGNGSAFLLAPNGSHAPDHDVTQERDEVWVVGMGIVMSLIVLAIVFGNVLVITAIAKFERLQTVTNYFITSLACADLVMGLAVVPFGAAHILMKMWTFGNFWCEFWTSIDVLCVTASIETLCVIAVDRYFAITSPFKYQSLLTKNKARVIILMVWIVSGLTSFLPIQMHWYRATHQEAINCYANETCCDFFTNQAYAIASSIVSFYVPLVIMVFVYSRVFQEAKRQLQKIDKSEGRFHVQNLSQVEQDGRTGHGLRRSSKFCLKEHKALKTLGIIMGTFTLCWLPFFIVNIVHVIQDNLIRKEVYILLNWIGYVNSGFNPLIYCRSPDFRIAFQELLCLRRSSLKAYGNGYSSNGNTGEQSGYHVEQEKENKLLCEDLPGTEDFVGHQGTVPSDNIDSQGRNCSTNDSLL
Assay: beta2AR agonists driving receptor internalization, pilot screen, cell-based, FAP fluorogen, flow cytometry, validation set (AID 504459;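 active = percent response above 42, roughly 3 SD of non-fluorescent test compounds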;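 also: agonist-driven loss of surface beta2AR via internalization measured by FAP dye flow cytometry; reference of the scale not given here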)
Conditions: Am2.2-beta2AR cells, FAP surface receptor flow cytometry; at 10 µM; hits give high values

Row | SMILES | response [%]
48 | NCCc1ccc(O)cc1 | -14.8
49 | CC/C(=C\C=C\[C@@H]1C=C[C@@H]2CCC[C@H]2[C@@H]1C(=O)c1ccc[nH]1)[C@@H]1O[C@@H]([C@@H](C)C(=O)O)CC[C@@H]1C | 9.7
50 | Cc1c2ccncc2c(C)c2c1[nH]c1ccccc12 | -323
51 | CCC(COC(=O)c1cc(OC)c(OC)c(OC)c1)(c1ccccc1)N(C)C (stereo not given) | -24.8
52 | Clc1ccc(COC(Cn2ccnc2)c2ccc(Cl)cc2Cl)c(Cl)c1 (stereo not given) | -12.4
53 | COc1cc(/C=C2\C(=O)NC(=O)N(c3ccccc3)C2=O)c([N+](=O)[O-])cc1OC | 0.05
54 | O=C1CSC2N1CCNC21CCCCC1 (stereo not given) | 2.41
55 | CC(=O)Nc1cc([As](=O)(O)O)ccc1O | -23.7
56 | C[C@]12CCC(=O)C(O)=C1CC[C@@H]1[C@@H]2CC[C@]2(C)C(=O)CC[C@@H]12 | 4.26
57 | C[C@]12CCC(=O)C=C1CC[C@@H]1[C@@H]2C(=O)C[C@]2(C)C(=O)CC[C@@H]12 | -22.9
58 | CCCC(=O)OCC[N+](C)(C)C | 9.88
59 | CC12CCC3C(CC=C4CC5(CCC43C)OCCO5)C1CCC2=O (stereo not given) | 0.6
60 | Cc1nc2ccccc2c(=O)n1-c1ccc(C(=O)O)cc1 | 0.79
61 | NCC(O)c1ccc(O)cc1 (stereo not given) | 8.68
62 | CCCC(C)(COC(N)=O)COC(=O)NC(C)C (stereo not given) | -23.9
63 | c1cnc2c(c1)ccc1ncccc12 | -15
64 | CC12CN3CC(c4ccccc4)(CN(C1)C31CCCCC1)C2=O | 15.3
65 | C[C@H]1CCCC(=O)CCCCCc2cc(O)cc(O)c2C(=O)O1 | -25.5
